Screening results deposited in PubChem by The Scripps Research Institute Molecular Screening Center.
LEDGF integ inh – blocks HIV-1 LEDGF/p75-dependent DNA integration; inhibition, % at 3.7 µM; actives 0.64% (n = 370,000); TR-FRET IN-LEDGF/p75 DNA integration, Eu/Cy5; AID 743269;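 active = inhibition above the screen-wide mean plus 3 SD, cut at about 13% in these data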;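 also: signal is the Cy5 over europium emission ratio at 671 and 618 nm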
PLCg1 inh – inhibitors of human phospholipase C gamma1; P19174; purified PLC-gamma1, fluorogenic substrate, fluorescence; inhibition, % at 12.2 µM; actives 0.84% (n = 370,000); in the data active = inhibition above about 9.5%
MBD2 inh – MBD2-methylated oligo binding inhibition. Q9UBB5. TR-FRET, MBD2 binding to methylated oligonucleotide. inhibition, % at 4.4 µM. actives 0.31% (n = 370,000). AID 686964; in the data active = inhibition above about 13%
PLC-beta3 inh – blocks human PLC-beta3 enzyme activity. Purified PLC-beta3, fluorogenic substrate, fluorescence. actives 0.18% (n = 370,000). Q01970. AID 720704. inhibition, % at 12.2 µM
UHRF1 binding – UHRF1 methyl-DNA binding inhibition | Q96T88 | UHRF1 binding to methylated oligo, TR-FRET | inhibition, % at 4.4 µM | actives 0.75% (n = 370,000); in the data active = inhibition above about 21%;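 also: UHRF1 SRA domain binding a hemimethylated CpG hairpin DNA probe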
PLCg1 ctr – counter-screen for PLC-beta3 inhibitors: inhibitors of human PLC-gamma1; shares compounds with PLCg1 inh; purified PLC-gamma1, fluorogenic substrate, fluorescence; inhibition, % at 12.3 µM; actives 3.1% (n = 3,300); AID 743258; in the data active = inhibition above about 9.5%
PLCbeta3 conf – human PLC-beta3 inhibition, confirmation. shares compounds with PLCg1 inh. purified PLC-beta3, fluorogenic substrate fluorescence. inhibition, % at 12.3 µM. actives 1% (n = 3,300)
Each line names hits and unclear results; the compound was inactive in the other large screens (follow-up assays come after a bar, where shown). Compounds with a hit are over-represented: about 2.3% of the library has one in this group of screens. Rule as the data show it, unless noted: active = inhibition above about 11%; inactive = the rest.

Cc1ccc(S(=O)(=O)CCC(=O)N(CCCN2CCOCC2)c2nc3ccccc3s2)cc1	PLCg1 inh 13 | PLCg1 ctr inactive | PLCbeta3 conf inactive
CCOC(=O)C1(CCOc2ccccc2)CCN(Cc2ccccc2O)CC1	none
COC(=O)[C@]12C[C@H](CC(=O)NCc3cccc(C(F)(F)F)c3)C(=O)N(Cc3cccc4ccccc34)C1=C[C@H](COCc1ccccc1)O[C@@H]2C	none
O=C1C(=O)c2cccnc2-c2ncccc21	PLCg1 inh 53 | PLCg1 ctr 51 | PLCbeta3 conf inactive
Cc1ccc(Oc2nc(CN3CCOCC3)nc3sc4c(c23)CCC(C)C4)cc1C (centres undefined)	none
O=C(NCc1cccs1)C1CCC(CNS(=O)(=O)c2ccccc2)CC1 (centres undefined)	PLCg1 inh 12 | PLCg1 ctr inactive | PLCbeta3 conf inactive
Cc1cccc(N2CC(C(=O)Nc3ccc(S(=O)(=O)N4CCOCC4)cc3)CC2=O)c1C (centres undefined)	none
CCN(CC)c1ccc(C2C(C(=O)Nc3ccccn3)=C(C)NC3=C2C(=O)CC(C)(C)C3)cc1 (centres undefined)	none
NS(=O)(=O)c1ccc(NC(=O)CSc2nc3ccccc3c(=O)n2-c2ccc(Br)cc2)cc1	none
Clc1ccc([C@H]2OC[C@@]3(CNCc4ccccc4)CS[C@H](c4ccc(Cl)cc4)N23)cc1	none
O=C1c2ccccc2-c2nccnc21	none
Cc1cccc(NC(=O)Cn2nnc(-c3ccccc3F)n2)c1C	none
CCN1CCCCC(NC(=O)c2ccccc2)C1=O (centres undefined)	none
CCNC(=S)NCCN1CCOCC1	PLC-beta3 inh 12 | PLCg1 ctr inactive | PLCbeta3 conf inactive
N#CCOc1nc(N2CCOCC2)nc(N2CCOCC2)n1	PLCg1 inh 10.0 | PLCg1 ctr inactive | PLCbeta3 conf inactive
COc1ccc(C)cc1S(=O)(=O)N(CC(=O)N1CCOCC1)c1cc(C)cc(C)c1	PLCg1 inh 10.2 | PLCg1 ctr inactive | PLCbeta3 conf inactive
NC(N)=N/N=C(\N=Nc1ccccc1)c1ccc(Cl)cc1	PLCg1 inh 10 | PLCg1 ctr inactive | PLCbeta3 conf inactive
CCc1nonc1NC(=O)c1oc2cc(C)c(C)cc2c1C	none
Cc1cccc(OCCCn2c(CO)nc3ccccc32)c1	PLCg1 inh 12.2 | PLCg1 ctr inactive | PLCbeta3 conf inactive
NC(N)=N/N=C(\N=Nc1ccccc1)c1cccc2cccnc12	none
COc1ccc(NC(=O)Cc2ccc(C)cc2)c([N+](=O)[O-])c1	PLC-beta3 inh 14.4 | PLCg1 ctr inactive | PLCbeta3 conf inactive
CC(=O)Nc1ccc2c(c1)C(=O)N(C)[C@H]1CC[C@H](CC(=O)NCc3ccc(F)cc3)O[C@@H]1CO2	none
O=C(/C=C/c1ccc(Br)cc1)N1CCN(c2cccc(C(F)(F)F)c2)CC1	none
COCCCNc1nc2c(c(=O)n(Cc3ccc(Cl)cc3)c(=O)n2C)n1C	none
CN[C@H](C)C(=O)NC[C@H]1O[C@@H](n2ccc(N)nc2=O)[C@H](O)[C@@H]1O	none
CC(NC(=O)c1ccc([N+](=O)[O-])cc1Cl)C1CC2CCC1C2 (centres undefined)	PLCg1 inh 11 | PLCg1 ctr inactive | PLCbeta3 conf inactive
O=C(Nc1cnn(Cc2ccc(F)cc2)c1)C(c1ccccc1)c1ccccc1	PLCg1 inh 10 | PLCg1 ctr inactive | PLCbeta3 conf inactive
CCc1c(N)nc(N)nc1Nc1ccccc1Cl	PLCg1 inh 11, PLC-beta3 inh 11 | PLCg1 ctr inactive | PLCbeta3 conf inactive
COc1ccc(N(C)C(=O)CCS(=O)(=O)c2cccc3nonc23)cc1	PLC-beta3 inh 11 | PLCg1 ctr inactive | PLCbeta3 conf inactive
CCOC(=O)[C@]12CCCCC/C=C\1N(Cc1ccc(OC)cc1)C(=O)[C@H]2CC(=O)NCCc1ccccc1OC	none
O=C(CSc1nc2[nH]ncc2c(=O)[nH]1)NCc1ccc(F)cc1	PLCg1 inh 12 | PLCg1 ctr inactive | PLCbeta3 conf inactive
CCOC(=O)CSc1nnc(NC(=O)c2cccc([N+](=O)[O-])c2)s1	PLC-beta3 inh 12.8 | PLCg1 ctr inactive | PLCbeta3 conf inactive
O=C(NCC1CCN(Cc2ccc(Cl)cc2)CC1)C1CCCN(c2ncnc3c2nc2n3CCCCC2)C1 (centres undefined)	PLCg1 inh 10.8 | PLCg1 ctr inactive | PLCbeta3 conf inactive
